# Values joined by “and” are separate entries in the source; they are usually repeats but may differ in a detail not shown here. Equal entries are not always repeated. Active and inactive are the calls of the source. Cut-off read from the data, not from the text of the source, unless noted: active = inhibition above about 80%; inactive = the rest.
# Tests used:
# [1] = hESC survival regulators, cell-based (AID 493140; call rule not given here;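 note: cells exposed to compounds for four days before counting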); conditions: human embryonic stem cell survival screen; stronger effect = higher value
# [2] = liver-stage malaria parasite growth inhibition, primary screen, cell-based, HepG2, luciferase luminescence, HepG2 viability (AID 624349; in the data active = parasite load remaining mostly below about 12%, no sharp cut-off; inactive = mostly above about 10%;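 note: 100% = mean of DMSO negative control wells on the same plate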); conditions: P. berghei liver stage in HepG2, luciferase luminescence, concentration not given here; parasite load remaining: stronger effect = lower value; viability: measured here: HepG2 viability without parasites
# [3] = sensitizers of A549 cells to miR-34 induction, primary screen, imaging, A549 dox-inducible miR-34, nuclei and caspase counts (AID 1347080;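 active = compounds whose cell count with miR-34 switched on is under 0.7 times the count with it off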); conditions: A549 miR-34 inducible, Hoechst nuclei count, 48 h
# [4] = survival rescue of mitochondrial mutant cells in low glucose, primary screen, MELAS cybrids, Rieske KO mouse fibroblasts, CellTiter-Glo (AID 1508586;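 active = mean z-score across replicates of 1.96 or higher in either the MELAS or the Rieske mutant cell line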;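 note: z relative to plate mean and SD of compound and empty wells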)
# [5] = LFS_MB_P medulloblastoma growth inhibition, cell-based, chromothripsis tumors, cisplatin or BGB combos (AID 1671449); conditions: LFS_MB_P medulloblastoma cells;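 note: cells exposed for 96 hours; 0% = vehicle DMSO and 100% = killing by high DMSO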
# [6] = HDN33 neuroblastoma growth inhibition, cell-based, chromothripsis tumors, cisplatin or BGB combos (AID 1671450); conditions: HDN33 neuroblastoma cells, stronger effect = higher value;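 note: cells exposed to compound for four days; 0% = vehicle DMSO and 100% = cell killing by high DMSO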
# [7] = ICB984 medulloblastoma cell growth inhibition, synergistic combos for chromothripsis tumors, cisplatin or BGB combos (AID 1671451; call rule not given here;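 note: cells exposed for 96 hours before readout; 0% = vehicle DMSO and 100% = killing by high DMSO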); conditions: ICB984 medulloblastoma cells, drug combinations, stronger effect = higher value
# [8] = LFS_MB_1R medulloblastoma cell growth inhibition, synergistic combos for chromothripsis tumors, cisplatin or BGB combos (AID 1671452); conditions: LFS_MB_1R medulloblastoma cells, stronger effect = higher value;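 note: cells exposed for 96 hours before readout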
# [9] = HTB85 osteosarcoma cell growth inhibition, synergistic combos for chromothripsis tumors, BGB or cisplatin IC20 combos (AID 1671453); conditions: HTB85 osteosarcoma cells, drug combinations, stronger effect = higher value;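 note: cells exposed for 96 hours before readout; 0% = vehicle DMSO and 100% = high DMSO killing control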
# [10] = CRL2098 osteosarcoma cell growth inhibition, synergistic combos for chromothripsis tumors, BGB or cisplatin IC20 combos (AID 1671454); conditions: CRL2098 osteosarcoma cells, drug combinations, stronger effect = higher value;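 note: cells exposed for 96 h before readout; 0% = vehicle DMSO and 100% = killing by high DMSO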
# [11] = HD-MB03 medulloblastoma cell growth inhibition, synergistic combos for chromothripsis tumors, BGB or cisplatin IC20 combos (AID 1671455; in the data active = inhibition above about 83%;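 note: 0% = vehicle DMSO and 100% = high DMSO as cytotoxic control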); conditions: HD-MB03 medulloblastoma cells, stronger effect = higher value
# [12] = UWB1.289 ovarian carcinoma cell growth inhibition, synergistic combos for chromothripsis tumors, BGB or cisplatin combos (AID 1671456); conditions: UWB1.289 ovarian carcinoma cells, stronger effect = higher value;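 note: cells exposed to compound for four days; 0% = vehicle DMSO and 100% = killing by high DMSO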
# [13] = LFS_MB_2R medulloblastoma cell growth inhibition, synergistic combos for chromothripsis tumors, cisplatin combos (AID 1671457); conditions: LFS_MB_2R medulloblastoma cells, stronger effect = higher value;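 note: cells exposed to compound for four days before readout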
# [14] = MDA-MB-436 breast carcinoma cell growth inhibition, synergistic combos for chromothripsis tumors, BGB or cisplatin combos (AID 1671458; call rule not given here;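 note: cells exposed for 96 hours; 0% = vehicle DMSO and 100% = killing by high DMSO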); conditions: MDA-MB-436 breast carcinoma growth inhibition, drug combinations, stronger effect = higher value
# [15] = UWB1.289_BRCA1 ovarian cancer growth, cell-based, BGB or cisplatin combinations (AID 1671459); conditions: UWB1.289 BRCA1 ovarian carcinoma, drug combinations, stronger effect = higher value
# [16] = human astrocyte viability loss, single and combined drugs, cytotoxicity control for chromothriptic childhood tumor combination screen, cell-based, BGB or cisplatin IC20 combos (AID 1671460); conditions: Human astrocytes, drug combinations, stronger effect = higher value;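 note: cells exposed to compounds for 96 hours before viability readout; 0% = vehicle and 100% = killing control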
# [17] = growth inhibition of BT084 medulloblastoma cells, cell-based, ICGC_MB145, cisplatin and BGB IC40 combos (AID 1671461); conditions: drug combinations, stronger effect = higher value;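 note: cells exposed to drugs for 96 hours; 0% = vehicle DMSO and 100% = high DMSO full killing control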
# [18] = growth inhibition of RCMB18 medulloblastoma cells, cell-based, cisplatin and BGB IC40 combos (AID 1671462); conditions: stronger effect = higher value;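 note: cells exposed to compound for four days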
# [19] = growth inhibition of CRL1545 osteosarcoma cells, cell-based, cisplatin and BGB IC20 combos (AID 1671464); conditions: stronger effect = higher value;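 note: cells exposed to compound for 96 hours before readout; 0% = vehicle DMSO and 100% = high DMSO killing control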
# [20] = stronger effect = lower value, cell number ratio, induced over uninduced
# [21] = measured here: relative caspase fold change +Dox/-Dox
# [22] = measured here: total cells with miR-34 induction, stronger effect = lower value
# [23] = measured here: total cells without miR-34 induction
# [24] = MELAS cybrid survival, CellTiter-Glo 48 h, stronger effect = higher value
# [25] = Rieske KO mouse fibroblast survival, CellTiter-Glo 72 h
# [26] = measured here: combination with BGB IC40, at 0.05 µM
# [27] = measured here: with BGB IC20 combination, at 0.5 µM
# [28] = measured here: with cisplatin IC20 combination, at 0.5 µM
# [29] = measured here: combination with cisplatin, at 0.5 µM
# [30] = measured here: combination with cisplatin, at 5 µM
smiles,measurement,setting,value
COC(=O)Nc1nc2ccc(SC(C)C)cc2[nH]1,survival,[1],0.5 (inactive)
same,parasite load remaining,[2],92.8% (inactive)
same,viability,[2],74.8%
same,fold change,[3]; [20],0.996 (inactive)
same,fold change,[3]; [21],0.586
same,cell count,[3]; [22],1650
same,cell count,[3]; [23],1660
same,z-score,[4]; [24],-2.13 (inactive)
same,z-score,[4]; [25],1.04
Nc1ccn(C2OC(CO)C(O)C2(F)F)c(=O)n1 (stereo not drawn),fold change,[3]; [20],1.02 (inactive)
same,fold change,[3]; [21],0.857
same,cell count,[3]; [22],1840
same,cell count,[3]; [23],1810
same,z-score,[4]; [24],2.35 (active)
same,z-score,[4]; [25],-0.225
same,inhibition,"[5]; at 0.5 µM, stronger effect = higher value",12.8% (inactive) and -24.1% (inactive) and -14.5% (inactive)
same,inhibition,"[5]; measured here: combination with BGB IC20, at 0.005 µM",-8.46% and 7.63% and 14%
same,inhibition,"[5]; measured here: combination with BGB IC40, at 0.005 µM",-8.25% and -29.3% and -2.14%
same,inhibition,[5]; [26],-22.1% and -15.3% and -25.2%
same,inhibition,"[5]; measured here: combination with cisplatin, at 0.5 µM, stronger effect = higher value",91.7% and -25.4% and 35.7%
same,inhibition,"[5]; measured here: combination with cisplatin, at 5 µM, stronger effect = higher value",65.8% and 67.6% and 88%
same,inhibition,"[6]; BGB combo, at 5 µM",86.4% and 89.9% and 88.8%
same,inhibition,[6]; at 0.5 µM,87.6% (active) and 87.3% (active) and 83.2% (active)
same,inhibition,"[6]; cisplatin combo, at 5 µM",81.7% and 86.5% and 82.8%
same,inhibition,[6]; [27],88.2% and 89.8% and 84.6%
same,inhibition,[6]; [28],86.2% and 82.4% and 79.7%
same,inhibition,"[6]; single agent, at 5 µM",88.8% and 90% and 87.7%
same,inhibition,"[7]; BGB IC20 combo, at 0.005 µM",-3.49% and -7.36% and -23.1%
same,inhibition,"[7]; BGB IC40 combo, at 0.005 µM",-5.04% and 4.53% and 16%
same,inhibition,"[7]; BGB IC40 combo, at 0.05 µM",26% and 33.4% and 30.2%
same,inhibition,[7]; at 0.5 µM,-22.9% (inactive) and -37.1% (inactive) and -18.5% (inactive)
same,inhibition,"[7]; cisplatin combo, at 0.05 µM",26% and 30.8% and 27.7%
same,inhibition,"[7]; cisplatin combo, at 0.5 µM",-43.1% and -45% and -7.88%
same,inhibition,"[7]; cisplatin combo, at 5 µM",-24% and -19.7% and -23.1%
same,inhibition,"[7]; measured here: 5 uM single agent, at 5 µM",-32.2% and -6.79% and -21%
same,inhibition,[8]; at 0.5 µM,-17.1% (inactive) and -7.38% (inactive) and 7.19% (inactive)
same,inhibition,[8]; [26],-7.29% and 0.139% and -43.6%
same,inhibition,[8]; [29],49.7% and 24.2% and 32.2%
same,inhibition,[8]; [30],66.7% and 77.2% and 68.3%
same,inhibition,[9]; at 0.5 µM,86.6% (active) and 90.3% (active) and 89.1% (active)
same,inhibition,"[9]; measured here: with BGB IC20, at 0.5 µM",76.2% and 85.7% and 83.4%
same,inhibition,"[9]; measured here: with BGB IC20, at 5 µM",72.1% and 73.5% and 75.1%
same,inhibition,"[9]; measured here: with cisplatin IC20, at 0.5 µM",91.2% and 91.9% and 89.4%
same,inhibition,"[9]; measured here: with cisplatin IC20, at 5 µM",90.4% and 93.2% and 92.8%
same,inhibition,"[9]; single agent, at 5 µM",92.2% and 93.6% and 92.8%
same,inhibition,[10]; at 0.5 µM,68.5% (inactive) and 65.4% (inactive) and 40.8% (inactive)
same,inhibition,"[10]; measured here: combination with BGB at IC20, at 0.5 µM",53% and 49.8% and 5.09%
same,inhibition,"[10]; measured here: combination with cisplatin at IC20, at 0.5 µM",70.5% and 84.6% and 51.6%
same,inhibition,[11]; at 0.5 µM,92.5% (active) and 91.3% (active)
same,inhibition,"[11]; measured here: combo with BGB at IC20, at 0.5 µM",87.4% and 87.6% and 86.6%
same,inhibition,"[11]; measured here: combo with cisplatin at IC20, at 0.5 µM",96.8% and 96.7% and 96%
same,inhibition,[12]; at 0.5 µM,36.9% (inactive) and 40.6% (inactive) and 36.4% (inactive)
same,inhibition,"[12]; measured here: inhibition with BGB combination, at 0.05 µM",-8.95% and 6.66% and -8.78%
same,inhibition,"[12]; measured here: inhibition with cisplatin combination, at 0.05 µM",34.8% and 31% and 33.4%
same,inhibition,[13]; at 0.5 µM,-9.87% (inactive) and -8.63% (inactive) and -0.27% (inactive)
same,inhibition,[13]; [29],22.8% and 20.6% and 41.7%
same,inhibition,[13]; [30],40.3% and 52.4% and 57.5%
same,inhibition,[14]; at 0.5 µM,67.3% (inactive) and 69.9% (inactive) and 70.3% (inactive)
same,inhibition,"[14]; measured here: BGB combination, at 0.5 µM",56.1% and 61.1% and 59%
same,inhibition,"[14]; measured here: BGB combination, at 5 µM",58% and 56% and 66.5%
same,inhibition,"[14]; measured here: cisplatin combination, at 0.5 µM",71.9% and 76.1% and 74.4%
same,inhibition,"[14]; measured here: cisplatin combination, at 5 µM",77.8% and 78.1% and 78.7%
same,inhibition,"[15]; BGB combination, concentration series, at 5 µM",71.1% and 55.2% and 80.4%
same,inhibition,[15]; at 0.5 µM,43.5% (inactive) and 49.4% (inactive) and 43.9% (inactive)
same,inhibition,"[15]; cisplatin combination, concentration series, at 5 µM",101% and 97.9% and 125%
same,inhibition,[16]; at 0.5 µM,70% (inactive) and 73.6% (inactive) and 72.6% (inactive)
same,inhibition,"[16]; measured here: combo with BGB IC20, at 0.5 µM",71.3% and 72.2% and 72.3%
same,inhibition,"[16]; measured here: combo with cisplatin IC20, at 0.5 µM",58.6% and 65% and 62%
same,inhibition,[17]; at 0.5 µM,-11% (inactive) and -2.39% (inactive) and 3.77% (inactive)
same,inhibition,"[17]; cisplatin combination, at 0.5 µM",30.6% and 26.6% and 14.1%
same,inhibition,"[17]; cisplatin combination, at 5 µM",52.1% and 55.8% and 69.2%
same,inhibition,"[17]; measured here: BGB IC40 combination 0.05 uM, at 0.05 µM",-18.1% and -16.5% and -27.6%
same,inhibition,"[17]; single agent, at 5 µM",11.1% and 16.6% and 14.7%
same,inhibition,[18]; at 0.5 µM,5.91% (inactive) and 3.99% (inactive) and 14.1% (inactive)
same,inhibition,"[18]; cisplatin combo, at 5 µM",85.9% and 82.9%
same,inhibition,"[18]; measured here: BGB IC40 combination, at 0.05 µM",-10.4% and -39% and -30%
same,inhibition,[18]; [29],68.2% and 64.5% and 57.4%
same,inhibition,"[18]; single agent, at 5 µM",10.1% and 16.5% and 18.8%
same,inhibition,[19]; at 0.5 µM,65.3% (inactive) and 70.4% (inactive) and 61.5% (inactive)
same,inhibition,[19]; [27],73.4% and 66.6% and 67.9%
same,inhibition,[19]; [28],61.3% and 72.3% and 57.7%
same,inhibition,"[19]; single agent, at 0.05 µM",71.8% and 61.1% and 53.4%
same,inhibition,"[19]; single agent, at 5 µM",87.7% and 91.1% and 81.7%
